Binding signal data for 1 sequence are collected here from paper PMC7862700, “An all-to-all approach to the identification of sequence-specific readers for epigenetic DNA modifications on cytosine”.

Holding throughout (assay): DAPPL (digital affinity profiling via proximity ligation, sequencing); 10 mM Tris-HCl pH 7.5, 50 mM NaCl, 1 mM DTT, 4% glycerol, room temperature, 30 min; GST-TFs on glutathione beads, 16-mer random dsDNA library, 0.1% formaldehyde crosslink after washing; high values mean tight binding
The target in one experiment is T1, FEV (Homo sapiens, UniProt Q99581 1-238).
T1 sequence: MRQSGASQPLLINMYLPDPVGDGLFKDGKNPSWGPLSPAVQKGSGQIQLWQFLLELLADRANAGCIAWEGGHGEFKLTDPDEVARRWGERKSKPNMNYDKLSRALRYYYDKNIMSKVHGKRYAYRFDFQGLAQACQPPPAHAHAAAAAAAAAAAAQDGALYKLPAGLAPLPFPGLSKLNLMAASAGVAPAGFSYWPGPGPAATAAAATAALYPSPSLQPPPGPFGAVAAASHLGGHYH
Conditions: protein: recombinant; tags: N-terminal GST; dsDNA, one strand shown. Summed up: (§1)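 Each value of binding signal is a hexamer's read frequency for a factor divided by the same hexamer's frequency in the tag-only sample. Barcoded, bead-captured GST fusions of human transcription factors made in yeast were pooled with that sample and incubated with 200 nmole of a random double-stranded 16-mer DNA library in Tris/NaCl/DTT/glycerol buffer at room temperature for 30 min. Washing, 0.1% formaldehyde crosslinking, proximity ligation, PCR and Illumina NextSeq500 sequencing followed.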

For another experiment, the target named is ETV5 (Homo sapiens, UniProt P41161 1-510). To be noted: protein: recombinant; tags: N-terminal GST; dsDNA, one strand shown. Summed up: as §1
Chain of ETV5 (P41161 whole entry): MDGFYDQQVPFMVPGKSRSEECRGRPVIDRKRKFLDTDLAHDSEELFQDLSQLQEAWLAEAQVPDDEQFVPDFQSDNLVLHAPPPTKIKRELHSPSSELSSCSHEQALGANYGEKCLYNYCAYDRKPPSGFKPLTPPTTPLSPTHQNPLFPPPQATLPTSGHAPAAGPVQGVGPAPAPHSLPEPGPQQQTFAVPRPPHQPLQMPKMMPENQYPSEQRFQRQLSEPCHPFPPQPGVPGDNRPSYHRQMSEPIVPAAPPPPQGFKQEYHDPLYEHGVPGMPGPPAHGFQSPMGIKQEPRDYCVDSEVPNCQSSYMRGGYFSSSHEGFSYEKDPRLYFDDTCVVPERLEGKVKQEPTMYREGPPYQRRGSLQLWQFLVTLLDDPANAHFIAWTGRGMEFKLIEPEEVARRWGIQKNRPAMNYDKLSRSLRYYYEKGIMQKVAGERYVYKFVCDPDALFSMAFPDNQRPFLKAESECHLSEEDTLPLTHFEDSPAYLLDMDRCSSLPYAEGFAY
A further experiment concerns the target HSF1 (Homo sapiens, UniProt Q00613 1-529). Conditions: protein: recombinant; tags: N-terminal GST; chain copies: 3; dsDNA, one strand shown. Put shortly:
as §1

The next experiment addresses T2, SPIC (Homo sapiens, UniProt Q8N5J4 1-248).
T2 sequence: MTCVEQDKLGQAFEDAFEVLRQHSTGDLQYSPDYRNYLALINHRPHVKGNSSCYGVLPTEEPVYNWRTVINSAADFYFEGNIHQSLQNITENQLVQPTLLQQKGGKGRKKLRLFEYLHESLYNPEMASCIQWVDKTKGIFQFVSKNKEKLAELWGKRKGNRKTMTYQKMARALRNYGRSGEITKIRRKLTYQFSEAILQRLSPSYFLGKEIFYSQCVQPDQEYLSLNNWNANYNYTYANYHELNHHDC
To be noted: protein: recombinant; tags: N-terminal GST; dsDNA, one strand shown. Put shortly: as §1

The next experiment addresses ELF4 (Homo sapiens, UniProt Q99607 1-663). Conditions: protein: recombinant; tags: N-terminal GST; dsDNA, one strand shown. Put shortly: as §1
A further experiment deals with T3, ELK4 (Homo sapiens, UniProt P28324-2 1-405).
T3 sequence: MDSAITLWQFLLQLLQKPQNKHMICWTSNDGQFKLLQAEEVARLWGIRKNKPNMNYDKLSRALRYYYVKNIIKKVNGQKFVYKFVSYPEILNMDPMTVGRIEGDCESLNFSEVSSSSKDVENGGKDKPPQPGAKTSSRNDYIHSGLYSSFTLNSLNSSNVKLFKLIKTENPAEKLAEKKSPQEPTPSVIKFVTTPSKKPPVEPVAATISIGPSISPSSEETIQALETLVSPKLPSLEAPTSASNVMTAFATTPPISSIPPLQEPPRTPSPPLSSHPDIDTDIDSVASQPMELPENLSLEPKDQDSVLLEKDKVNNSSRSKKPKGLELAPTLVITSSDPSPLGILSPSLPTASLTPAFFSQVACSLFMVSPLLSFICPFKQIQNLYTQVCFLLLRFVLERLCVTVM
To be noted: protein: recombinant; tags: N-terminal GST; dsDNA, one strand shown. Summed up: as §1

Another experiment deals with T4, ETV2 (Homo sapiens, UniProt O00321 1-342).
T4 sequence: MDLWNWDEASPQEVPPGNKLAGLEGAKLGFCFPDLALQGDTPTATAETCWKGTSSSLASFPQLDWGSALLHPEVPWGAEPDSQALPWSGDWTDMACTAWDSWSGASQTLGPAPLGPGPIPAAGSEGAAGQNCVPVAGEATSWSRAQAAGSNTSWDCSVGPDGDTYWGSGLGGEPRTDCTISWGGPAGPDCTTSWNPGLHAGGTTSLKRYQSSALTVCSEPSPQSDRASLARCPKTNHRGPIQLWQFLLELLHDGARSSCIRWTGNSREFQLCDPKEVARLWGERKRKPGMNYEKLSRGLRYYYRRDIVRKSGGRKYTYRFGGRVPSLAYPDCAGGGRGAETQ
Conditions: protein: recombinant; tags: N-terminal GST; dsDNA, one strand shown. Summed up:
as §1

For another experiment, the target named is T5, ELF3 (Homo sapiens, UniProt P78545 1-371).
T5 sequence: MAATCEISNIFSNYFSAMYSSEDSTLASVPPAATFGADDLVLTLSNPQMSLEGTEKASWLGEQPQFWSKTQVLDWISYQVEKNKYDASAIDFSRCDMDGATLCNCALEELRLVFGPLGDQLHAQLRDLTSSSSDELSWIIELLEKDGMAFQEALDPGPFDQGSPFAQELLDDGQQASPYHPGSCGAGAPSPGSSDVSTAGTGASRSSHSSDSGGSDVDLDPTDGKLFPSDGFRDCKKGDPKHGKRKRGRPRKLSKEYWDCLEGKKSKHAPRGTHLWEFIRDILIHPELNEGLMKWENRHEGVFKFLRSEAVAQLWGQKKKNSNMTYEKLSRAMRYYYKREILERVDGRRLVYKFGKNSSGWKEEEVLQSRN
To be noted: protein: recombinant; tags: N-terminal GST; dsDNA, one strand shown. Put shortly: as §1

For a further experiment, the target named is CRX (Homo sapiens, UniProt O43186 1-299). To be noted: protein: recombinant; tags: N-terminal GST; dsDNA, one strand shown. Summed up: as §1
Chain of CRX (O43186 whole entry): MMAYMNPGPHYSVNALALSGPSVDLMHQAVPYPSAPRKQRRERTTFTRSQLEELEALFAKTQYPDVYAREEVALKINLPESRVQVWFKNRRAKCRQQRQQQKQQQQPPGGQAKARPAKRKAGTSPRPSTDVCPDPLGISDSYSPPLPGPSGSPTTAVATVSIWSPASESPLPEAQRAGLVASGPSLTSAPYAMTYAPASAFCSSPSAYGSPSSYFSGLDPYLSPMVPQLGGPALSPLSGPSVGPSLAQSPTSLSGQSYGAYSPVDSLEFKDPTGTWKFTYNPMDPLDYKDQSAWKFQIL
The next experiment deals with ETV1 (Homo sapiens, UniProt P50549 1-477). Conditions: protein: recombinant; tags: N-terminal GST; dsDNA, one strand shown. Put shortly: as §1
Chain of ETV1 (P50549 whole entry): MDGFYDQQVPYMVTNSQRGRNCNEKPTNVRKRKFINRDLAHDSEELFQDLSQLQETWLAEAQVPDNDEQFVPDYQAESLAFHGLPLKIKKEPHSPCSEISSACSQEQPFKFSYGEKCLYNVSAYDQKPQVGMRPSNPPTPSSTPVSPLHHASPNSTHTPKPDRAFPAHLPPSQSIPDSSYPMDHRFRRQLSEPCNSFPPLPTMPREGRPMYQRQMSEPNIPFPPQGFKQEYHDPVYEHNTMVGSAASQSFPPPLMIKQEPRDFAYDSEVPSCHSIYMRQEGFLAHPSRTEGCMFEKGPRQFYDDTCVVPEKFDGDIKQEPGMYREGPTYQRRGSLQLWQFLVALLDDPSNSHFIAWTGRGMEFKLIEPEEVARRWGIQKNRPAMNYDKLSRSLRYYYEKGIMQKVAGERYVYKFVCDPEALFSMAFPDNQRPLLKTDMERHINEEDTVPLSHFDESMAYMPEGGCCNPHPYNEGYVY
In a further experiment the target is T6, ERF (Homo sapiens, UniProt P50548 1-548).
T6 sequence: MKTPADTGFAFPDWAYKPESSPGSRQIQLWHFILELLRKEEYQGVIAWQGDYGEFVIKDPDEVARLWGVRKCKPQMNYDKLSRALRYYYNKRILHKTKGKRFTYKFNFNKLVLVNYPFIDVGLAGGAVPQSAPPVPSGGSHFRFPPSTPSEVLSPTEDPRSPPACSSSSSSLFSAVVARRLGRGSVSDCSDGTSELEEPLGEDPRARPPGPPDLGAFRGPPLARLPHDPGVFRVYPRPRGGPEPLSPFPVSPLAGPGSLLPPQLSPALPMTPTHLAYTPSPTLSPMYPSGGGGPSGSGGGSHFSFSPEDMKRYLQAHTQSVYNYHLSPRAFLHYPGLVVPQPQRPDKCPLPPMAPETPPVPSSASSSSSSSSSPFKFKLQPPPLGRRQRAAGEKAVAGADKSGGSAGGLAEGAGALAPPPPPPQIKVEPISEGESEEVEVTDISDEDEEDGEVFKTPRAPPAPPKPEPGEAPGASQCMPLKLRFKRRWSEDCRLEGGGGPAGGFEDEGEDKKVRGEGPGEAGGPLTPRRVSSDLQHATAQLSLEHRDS
Conditions: protein: recombinant; tags: N-terminal GST; dsDNA, one strand shown. Summed up: as §1

A further experiment addresses T7, ETV3L (Homo sapiens, UniProt Q6ZN32 1-361).
T7 sequence: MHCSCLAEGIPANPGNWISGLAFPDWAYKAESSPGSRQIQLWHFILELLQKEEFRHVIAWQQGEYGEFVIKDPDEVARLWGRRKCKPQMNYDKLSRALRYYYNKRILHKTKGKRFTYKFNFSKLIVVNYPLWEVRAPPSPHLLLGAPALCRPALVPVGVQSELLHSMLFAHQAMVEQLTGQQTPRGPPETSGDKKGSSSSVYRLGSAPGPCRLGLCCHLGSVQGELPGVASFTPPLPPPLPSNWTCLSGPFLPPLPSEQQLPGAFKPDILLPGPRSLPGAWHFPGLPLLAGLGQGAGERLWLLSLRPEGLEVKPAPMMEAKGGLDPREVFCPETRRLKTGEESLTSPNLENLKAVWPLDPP
Conditions: protein: recombinant; tags: N-terminal GST; dsDNA, one strand shown. Summed up: as §1

Another experiment has as its target T8, ETS2 (Homo sapiens, UniProt P15036 1-469).
T8 sequence: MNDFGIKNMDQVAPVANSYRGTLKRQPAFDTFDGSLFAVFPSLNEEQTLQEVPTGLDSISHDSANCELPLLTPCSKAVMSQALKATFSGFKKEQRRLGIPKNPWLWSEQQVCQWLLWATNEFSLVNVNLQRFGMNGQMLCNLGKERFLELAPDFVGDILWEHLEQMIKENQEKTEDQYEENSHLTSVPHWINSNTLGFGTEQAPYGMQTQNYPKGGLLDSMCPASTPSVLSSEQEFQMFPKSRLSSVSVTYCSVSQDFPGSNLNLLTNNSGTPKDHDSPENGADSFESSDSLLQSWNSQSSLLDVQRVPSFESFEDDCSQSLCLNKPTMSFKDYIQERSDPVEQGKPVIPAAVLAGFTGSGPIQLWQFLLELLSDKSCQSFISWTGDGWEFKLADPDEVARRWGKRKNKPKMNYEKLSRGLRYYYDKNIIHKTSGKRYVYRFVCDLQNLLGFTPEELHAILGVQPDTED
Conditions: protein: recombinant; tags: N-terminal GST; dsDNA, one strand shown. Summed up:
as §1

In the next experiment the target is T9, SPDEF (Homo sapiens, UniProt O95238 1-335).
T9 sequence: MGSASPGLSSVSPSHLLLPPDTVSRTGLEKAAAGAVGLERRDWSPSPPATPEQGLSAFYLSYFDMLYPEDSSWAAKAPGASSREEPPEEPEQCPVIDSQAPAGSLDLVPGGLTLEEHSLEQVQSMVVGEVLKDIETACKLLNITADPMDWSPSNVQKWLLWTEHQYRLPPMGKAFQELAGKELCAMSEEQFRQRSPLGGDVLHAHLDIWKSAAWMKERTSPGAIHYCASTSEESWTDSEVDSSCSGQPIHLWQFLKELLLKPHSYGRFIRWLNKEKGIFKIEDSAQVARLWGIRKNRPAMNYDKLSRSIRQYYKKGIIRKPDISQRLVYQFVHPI
Conditions: protein: recombinant; tags: N-terminal GST; dsDNA, one strand shown. Summed up:
as §1

A further experiment deals with T10, ETV7 (Homo sapiens, UniProt Q9Y603 1-341).
T10 sequence: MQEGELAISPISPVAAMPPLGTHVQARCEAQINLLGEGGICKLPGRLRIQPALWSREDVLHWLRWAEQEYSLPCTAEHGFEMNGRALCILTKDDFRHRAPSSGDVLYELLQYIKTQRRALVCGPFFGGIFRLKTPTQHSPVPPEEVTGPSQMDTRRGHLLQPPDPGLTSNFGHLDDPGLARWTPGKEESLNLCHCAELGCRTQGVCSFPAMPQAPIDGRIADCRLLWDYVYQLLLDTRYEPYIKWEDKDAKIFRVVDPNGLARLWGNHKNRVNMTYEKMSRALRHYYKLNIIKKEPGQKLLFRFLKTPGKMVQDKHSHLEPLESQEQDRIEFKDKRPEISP
Conditions: protein: recombinant; tags: N-terminal GST; dsDNA, one strand shown. Summed up: as §1

The target of a further experiment is T11, ELF5 (Homo sapiens, UniProt Q9UKW6-2 1-255).
T11 sequence: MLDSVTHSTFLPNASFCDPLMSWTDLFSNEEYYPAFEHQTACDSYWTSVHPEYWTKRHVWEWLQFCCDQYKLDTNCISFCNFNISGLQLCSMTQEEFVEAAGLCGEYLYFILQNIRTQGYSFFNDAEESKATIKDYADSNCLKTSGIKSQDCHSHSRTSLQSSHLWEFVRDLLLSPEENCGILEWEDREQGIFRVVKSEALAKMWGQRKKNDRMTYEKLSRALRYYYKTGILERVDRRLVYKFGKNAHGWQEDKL
To be noted: protein: recombinant; tags: N-terminal GST; dsDNA, one strand shown. Put shortly:
as §1

The target of a further experiment is T12, ETV3 (Homo sapiens, UniProt P41162-2 1-143).
T12 sequence: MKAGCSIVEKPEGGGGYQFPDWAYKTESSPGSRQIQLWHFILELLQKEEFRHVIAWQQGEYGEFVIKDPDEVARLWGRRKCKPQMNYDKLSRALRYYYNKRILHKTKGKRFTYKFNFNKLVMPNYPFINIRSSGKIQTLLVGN
Conditions: protein: recombinant; tags: N-terminal GST; dsDNA, one strand shown. Put shortly:
as §1

A further experiment deals with ETV6 (Homo sapiens, UniProt P41212 1-452). Conditions: protein: recombinant; tags: N-terminal GST; dsDNA, one strand shown. Summed up:
as §1

Chain of ETV6 (P41212 whole entry): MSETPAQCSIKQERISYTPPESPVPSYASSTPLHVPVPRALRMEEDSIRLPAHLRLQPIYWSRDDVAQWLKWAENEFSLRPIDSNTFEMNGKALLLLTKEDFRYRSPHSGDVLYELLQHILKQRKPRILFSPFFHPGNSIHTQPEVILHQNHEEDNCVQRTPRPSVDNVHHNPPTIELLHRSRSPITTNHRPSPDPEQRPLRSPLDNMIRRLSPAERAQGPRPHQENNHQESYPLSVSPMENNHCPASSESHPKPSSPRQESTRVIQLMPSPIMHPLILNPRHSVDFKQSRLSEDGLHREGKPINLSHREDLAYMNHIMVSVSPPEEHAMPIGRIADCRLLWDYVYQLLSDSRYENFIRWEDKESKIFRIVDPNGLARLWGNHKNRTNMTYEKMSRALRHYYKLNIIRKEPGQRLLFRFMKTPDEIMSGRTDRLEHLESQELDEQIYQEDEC
Chain of HSF1 (Q00613 whole entry): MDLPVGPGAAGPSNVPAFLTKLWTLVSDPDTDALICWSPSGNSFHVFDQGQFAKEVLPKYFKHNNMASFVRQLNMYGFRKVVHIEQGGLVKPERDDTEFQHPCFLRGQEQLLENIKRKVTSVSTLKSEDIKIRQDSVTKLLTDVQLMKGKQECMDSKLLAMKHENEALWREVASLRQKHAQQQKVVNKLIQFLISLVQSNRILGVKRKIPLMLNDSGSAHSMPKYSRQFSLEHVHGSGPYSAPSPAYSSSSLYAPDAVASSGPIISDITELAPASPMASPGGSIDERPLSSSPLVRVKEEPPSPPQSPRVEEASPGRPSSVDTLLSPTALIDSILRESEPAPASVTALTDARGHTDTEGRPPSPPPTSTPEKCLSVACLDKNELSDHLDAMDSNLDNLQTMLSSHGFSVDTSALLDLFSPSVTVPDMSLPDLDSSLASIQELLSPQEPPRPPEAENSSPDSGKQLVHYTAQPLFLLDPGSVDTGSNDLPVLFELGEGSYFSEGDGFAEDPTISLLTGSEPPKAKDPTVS
Chain of ELF4 (Q99607 whole entry): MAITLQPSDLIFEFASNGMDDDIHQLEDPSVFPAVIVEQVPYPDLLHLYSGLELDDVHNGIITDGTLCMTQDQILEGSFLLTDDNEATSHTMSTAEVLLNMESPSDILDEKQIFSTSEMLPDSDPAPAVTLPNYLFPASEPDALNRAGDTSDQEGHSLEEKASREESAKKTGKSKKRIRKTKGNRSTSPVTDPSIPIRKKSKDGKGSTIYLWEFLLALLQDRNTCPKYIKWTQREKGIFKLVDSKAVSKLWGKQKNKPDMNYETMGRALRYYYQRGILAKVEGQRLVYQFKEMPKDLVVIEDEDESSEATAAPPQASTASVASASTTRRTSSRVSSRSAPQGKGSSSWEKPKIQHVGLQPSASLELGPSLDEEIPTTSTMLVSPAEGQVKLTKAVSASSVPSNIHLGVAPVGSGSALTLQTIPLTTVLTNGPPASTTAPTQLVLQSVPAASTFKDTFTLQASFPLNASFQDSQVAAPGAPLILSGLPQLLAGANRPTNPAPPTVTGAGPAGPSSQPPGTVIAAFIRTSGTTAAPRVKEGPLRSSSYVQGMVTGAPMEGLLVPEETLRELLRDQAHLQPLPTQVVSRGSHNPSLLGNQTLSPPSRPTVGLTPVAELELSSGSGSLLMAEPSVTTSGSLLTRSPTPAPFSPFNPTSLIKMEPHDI

As to AAAACC, the binding signal with FEV was 1.24 fold enrichment (6-mer frequency, TF over GST control); with ETV5 it was 1.18 fold enrichment (6-mer frequency, TF over GST control); with HSF1, 1.09 fold enrichment (6-mer frequency, TF over GST control); with SPIC, 1.15 fold enrichment (6-mer frequency, TF over GST control); in the experiment with ELF4 it was 1.19 fold enrichment (6-mer frequency, TF over GST control); with ELK4 it was 1.22 fold enrichment (6-mer frequency, TF over GST control). Moreover, the binding signal is 1.15 fold enrichment (6-mer frequency, TF over GST control) with ETV2; 1.17 fold enrichment (6-mer frequency, TF over GST control) with ELF3; 1.19 fold enrichment (6-mer frequency, TF over GST control) with CRX; 1.19 fold enrichment (6-mer frequency, TF over GST control) with ETV1; 1.22 fold enrichment (6-mer frequency, TF over GST control) in the experiment with ERF; 1.18 fold enrichment (6-mer frequency, TF over GST control) with ETV3L. Besides, the binding signal with ETS2 was 1.11 fold enrichment (6-mer frequency, TF over GST control); with SPDEF it was 1.18 fold enrichment (6-mer frequency, TF over GST control); with ETV7 it was 1.25 fold enrichment (6-mer frequency, TF over GST control); with ELF5, 1.19 fold enrichment (6-mer frequency, TF over GST control); with ETV3, 1.08 fold enrichment (6-mer frequency, TF over GST control); with ETV6 it was 1.19 fold enrichment (6-mer frequency, TF over GST control).
